# Data taken from PubChem BioAssay AID488909 (Broad Institute, 2010).
# Results with a measured potency or affinity are listed apart. Records with an inconclusive call do not appear. Calls of active or inactive are those of the source.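 The calls were made as follows: active = fluorescence drops, meaning less fungal growth, with half-maximal dose at most ten times the top valid tested dose; inconclusive = flat curve with 30 to 70% inhibition, or poor fit; inactive = the rest, including compounds that raise the signal.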
# Test: growth inhibition of azole-resistant C. albicans, dose response, CaCi-8 strain, Alamar Blue, dry powder, set 2 (AID 488909)
# Conditions: C. albicans CaCi-8 + fluconazole, 48 h; series mostly up to 26 µM; activity change, negative = inhibition: at the top concentration
row,SMILES,"activity change, negative = inhibition"
1,COCCC(=O)N1CCN(c2ccnc3cc(Cl)ccc23)CC1,-6.82% (inactive)
2,Clc1ccc2c(N3CCNCC3)ccnc2c1,8.86% (inactive)
3,Cc1cc(N2CCN(C(=O)c3ccc(Cl)cc3)CC2)c2ccccc2n1,-20.2% (inactive)
4,N#Cc1ccc(N2CCN(C(=O)c3ccc(Cl)cc3)CC2)nc1,-19.2% (inactive)
